Screening results from PubChem BioAssay.
Only some compounds are listed: those with a hit (about 1.9% of all), similar ones and a draw of the others.
BaF3 tox: parental Ba/F3 cell viability inhibition, counter-screen for JAK2V617F inhibitor project, murine pro-B, CellTiter-Glo luminescence; inhibition, % at 5.6 µM; CellTiter-Glo ATP luminescence; hit rate 1.1% among 220,000;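 active = inhibition above a per-campaign cutoff, the mean inhibition of all tested compounds plus 3 SD, cut at about 27% in these data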;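 note: 0% = DMSO wells and 100% = JAK Inhibitor I control wells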
IEC-6 tox-1: cytotoxicity in IEC-6 intestinal epithelial cells, primary screen, cytotoxicity control for KLF5 inhibitor project, cell-based, luminescence; IEC-6 cytotoxicity, luminescence viability; inhibition, % at 5 µM; hit rate 0.78% among 290,000; AID 1825, 2009;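 note: 0% = plate median of test compound wells and 100% = cytotoxic reference compound wells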
KLF5 inhibitor: KLF5 expression inhibitors, primary screen, DLD-1 cells, luminescence; inhibition, % at 5 µM; hit rate 0.23% among 290,000; DLD-1 KLF5 promoter-luciferase reporter;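 active = inhibition above a per-plate limit of that plate's mean compound inhibition plus 3 SD, cut at about 60% in these data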;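 note: 0% = DMSO wells and 100% = LY294002 at 200 µM; higher means less KLF5 promoter-driven luciferase light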
Ba/F3 V617F tox: reduced viability of JAK2V617F-dependent Ba/F3 cells, primary screen, JAK2V617F inhibitor project, cell-based, Ba/F3 EpoR-JAK2V617F, luminescence | ATP luminescence | inhibition, % at 5.6 µM | hit rate 1.1% among 220,000 | AID 1446, 2008;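 active = inhibition above the campaign mean plus 3 SD over all tested compounds, cut at about 24% in these data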;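 note: cytokine-independent growth of Ba/F3 cells driven by EpoR plus mutant JAK2; 0% = DMSO-treated cells and 100% = JAK inhibitor I control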
APP transl inh: inhibitors of APP translation via 5'UTR reporter, primary screen, APP 5'UTR luciferase, SH-SY5Y cells; inhibition, % at 2 µM; SH-SY5Y APP 5'UTR-luciferase reporter, luminescence; hit rate 0.82% among 190,000;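 active = inhibition above a set limit, derived from the sample mean plus 3 SD, cut at about 45% in these data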
KLF5 confirm: KLF5 expression inhibitors, confirmation, DLD-1 cells, luminescence | shares compounds with KLF5 inhibitor | DLD-1 KLF5 promoter firefly luciferase reporter | inhibition, % at 4 µM | hit rate 79% among 610;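 active = inhibition above a set limit taken from the earlier primary screen, cut at about 63% in these data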;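 note: 0% = DMSO wells and 100% = LY294002 at 200 µM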
IEC-6 tox-2: cytotoxicity in rat IEC-6 cells, cytotoxicity control for KLF5 inhibitor project, cell-based, luminescence, triplicate | shares compounds with KLF5 inhibitor | IEC-6 rat intestinal cells, viability luminescence | inhibition, % at 4 µM | hit rate 56% among 610; in the data active = inhibition above about 23%;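 note: cells exposed to compounds for 48 hours before viability read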
IEC-6 tox confirm: cytotoxic compounds in IEC-6 epithelial cells, confirmation, cytotoxicity control, cell-based, luminescence; shares compounds with IEC-6 tox-1; IEC-6 rat intestinal epithelial viability; inhibition, % at 5 µM; hit rate 63% among 1,900;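 note: 0% = vehicle and 100% = reference cytotoxic drug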
An asterisk follows results filed as active; nt = not tested or not shown. Cut-off read from the data, not from the text of the source, unless noted: active = inhibition above about 22%; inactive = the rest.

SMILES	BaF3 tox	IEC-6 tox-1	KLF5 inhibitor	Ba/F3 V617F tox	APP transl inh	KLF5 confirm	IEC-6 tox-2	IEC-6 tox confirm
CCc1ccc(S(=O)(=O)/N=C2\C=C(Nc3ccc(O)cc3)C(=O)c3ccccc32)cc1	nt	102*	96*	nt	nt	69*	60*	67*
O=C(c1ccc(Br)cc1)c1cc([N+](=O)[O-])ccc1N1CCCCC1	79*	87*	84*	83*	95*	82*	63*	60*
COc1cc(-c2noc(C)c2/C=C/c2ccc(OC(C)=O)cc2)cc(OC)c1OC	nt	91*	71*	nt	nt	83*	63*	60*
CCOc1ccc(-c2c(C(=O)N/N=C/c3ccc(C)cc3)nnn2-c2nonc2N)cc1	0	-4	10	-4	nt	nt	nt	nt
CCOC(=O)c1[nH]c2c(c1C)C(=O)CC(c1ccco1)C2 (centres undefined)	88*	89*	83*	87*	96*	90*	66*	63*
COc1cc(C(=O)N/N=C/c2ccsc2C)cc(OC)c1OC	85*	89*	76*	83*	96*	86*	66*	60*
CC1=Nc2ccccc2/C1=C\c1sc(Nc2ccc(C)cc2)nc1O	75*	79*	66*	76*	96*	85*	58*	54*
Cc1ccc(NC(=S)N(CCCN2CCOCC2)Cc2ccco2)cc1Cl	20	6	-4	5	6	nt	nt	nt
NC(=O)c1nsc(C(=O)N(Cc2cccnc2)C(C(=O)NCc2ccccc2)c2ccc(O)cc2)c1N (centres undefined)	nt	-15	-7	nt	nt	nt	nt	nt
Cc1cc(C)c(C#N)c(N2CCN(c3ccc(F)cc3)CC2)n1	nt	3	3	nt	nt	nt	nt	nt
Cc1c(C(=O)OCc2ccccc2)[nH]c2c1C(=O)CC(c1ccco1)C2 (centres undefined)	73*	81*	77*	68*	94*	80*	56*	52*
O=C1C(Nc2ccc(O)cc2)=C/C(=N/S(=O)(=O)c2cccs2)c2ccccc21	101*	102*	67*	87*	54*	114*	102*	103*
CCNC(=O)N1CCCC(C(=O)c2ccc(C(F)(F)F)cc2)C1 (centres undefined)	nt	8	-13	nt	nt	nt	nt	nt
C=CCNC(=S)NCc1ccccc1OC	9	-9	-11	0	-9	nt	nt	nt
COc1cc(C(=O)N/N=C/C2CC=CCC2)cc(OC)c1OC (centres undefined)	79*	90*	64*	83*	93*	-13	-6	0
Nc1nnc(-c2cccc([N+](=O)[O-])c2)o1	0	10	4	6	nt	nt	nt	nt
CCOc1cc(/C=N\NC(=O)c2ccc(NC(=O)C(C)(C)C)cc2)ccc1OC(=O)c1ccc(C)cc1	3	2	-7	-1	-4	nt	nt	nt
Cc1cccc(N2CCN(C(=O)c3ccc(CS(=O)(=O)c4ccccc4C)o3)CC2C)c1 (centres undefined)	77*	76*	89*	75*	96*	75*	53*	48*
CCN(CC)CCNC(=O)c1ccc2c(c1NCCO)C(=O)c1ccccc1C2=O	102*	100*	107*	96*	nt	89*	102*	102*
CCCCn1c(=N)n(CC(O)COc2ccccc2)c2ccccc21 (centres undefined)	7	1	-10	4	1	nt	nt	nt
CCCCCCCCC[n+]1cccc2c3ccccc3ccc21	92*	60*	75*	101*	29	71*	39*	72*
CCOc1cccc2sc(N(CCCN(C)C)C(=O)c3ccc(C(=O)c4ccccc4)cc3)nc12	nt	2	-46	nt	nt	nt	nt	nt
CCCCNC(=O)CC(C(=O)N1CCc2ccccc21)n1ccnc1 (centres undefined)	0	0	-17	-4	14	nt	nt	nt
CCOc1ccc(-n2c(C)cc(/C=N/NC(=O)C(N)=O)c2C)cc1	6	-2	-4	0	6	nt	nt	nt
O=C(NC(=S)Nc1c(Cl)ccc2nsnc12)c1ccccc1F	nt	-16	16	nt	nt	nt	nt	nt
SMILES	BaF3 tox	IEC-6 tox-1	KLF5 inhibitor	Ba/F3 V617F tox	APP transl inh	KLF5 confirm	IEC-6 tox-2	IEC-6 tox confirm
O=C(c1cc(-c2ccncc2)nc2c(Cl)cccc12)N1CCN(c2ccccc2F)CC1	nt	67*	66*	nt	nt	65*	47*	54*
CCCCCCCCCn1c2c(c(=N)c3c1CCC3)CCCC2	93*	64*	76*	102*	2	114*	42*	55*
COc1cc(NC(=O)CSc2nc3ccccc3n2-c2ccccc2)c(C)cc1[N+](=O)[O-]	3	0	-33	1	5	nt	nt	nt
Cc1ccc(-c2nnc(SCC(=O)Nc3ccccc3N3CCOCC3)o2)cc1	2	-4	-8	-3	-24	nt	nt	nt
O=C(c1cc([N+](=O)[O-])ccc1N1CCOCC1)N1CCN(c2ccccc2)CC1	nt	90*	82*	nt	nt	90*	73*	62*
O=C1c2ccccc2C(=O)N1CCn1nc(Cl)nc1Cl	5	1	-26	-3	4	nt	nt	nt
Cc1c(C(=O)OCCOC(C)C)[nH]c2c1C(=O)CC(c1ccco1)C2 (centres undefined)	86*	89*	77*	81*	96*	85*	67*	60*
CSc1ncc(Cl)c(C(=O)Nc2ccc(C)c(C)c2)n1	nt	2	-8	nt	nt	nt	nt	nt
CCOC(=O)Cn1c2c(c(=N)c3c1CCC3)CCC2	11	-2	-5	0	6	nt	nt	nt
CCOC(=O)c1c(NC(=O)C2C3C=CC(C3)C2C(=O)O)sc2c1CCCC2 (centres undefined)	2	4	-11	2	2	nt	nt	nt
CCOC(=O)C1=C(C)NC(=O)NC1c1ccc(OCC(=O)N2CCCCC2)cc1 (centres undefined)	3	2	-16	2	3	nt	nt	nt
O=C(N/N=C/c1ccccn1)c1cccc(S(=O)(=O)N2CCCC2)c1	-7	-1	-7	-2	nt	nt	nt	nt
COc1ccc(C2NC(=O)NC(C)=C2C(=O)Nc2cc(C)ccc2C)cc1OC (centres undefined)	6	0	-8	-2	14	nt	nt	nt
CC(=O)c1cc(C#N)c(SCc2ccc(F)cc2)nc1C	3	-8	-38	-2	-6	nt	nt	nt
Cc1ccc(C(=O)c2cc([N+](=O)[O-])ccc2N2CCOCC2)c(C)c1	84*	91*	74*	76*	94*	84*	70*	59*
